Compound activity: PubChem, several laboratories
rCAG binder = binds r(CAG) RNA repeats; r(CAG) RNA repeat, TO-PRO-1 dye displacement fluorescence; inhibition, % at 3 µM; 1.3% of 370,000 active; AID 651821;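 active = inhibition above the plate cutoff, the mean of all test compounds on that plate plus 3 SD, cut at about 35% in these data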;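 note: higher means more dye released from RNA so lower well fluorescence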
NadD block = blocks S. aureus nicotinate mononucleotide adenylyltransferase. inhibition, % at 20 µM. 0.78% of 360,000 active. purified NadD enzyme, colorimetric absorbance read-out. AID 602399; in the data active = inhibition above about 26%
GRIN3A LBD mod = modulates the human NR3A ligand-binding domain | NR3A LBD differential scanning fluorimetry, Tm shift; 0% = protein alone, 100% = glycine-bound protein | Tm shift relative to glycine control, % at 25 µM | 2.5% of 340,000 active | AID 1259313;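 active = melting temperature shift of at least 10% of the positive control shift, at one fixed dose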
FAS TE block = FAS thioesterase (human) inhibition | 0.67% of 360,000 active | P49327 | AID 602261 | recombinant FAS-TE, OMFH fluorogenic substrate, fluorescence endpoint | inhibition, % at 15 µM;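 active = compounds whose normalised, plate-corrected inhibition of enzyme fluorescence in the single-dose primary screen is 50% or more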
FAS-TE inh conf = confirmation of human fatty acid synthase thioesterase inhibitors; shares compounds with FAS TE block; inhibition, % at 15 µM; recombinant FAS-TE, OMFH fluorogenic substrate, fluorescence; AID 624325; 45% of 2,300 active;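 active = compounds inhibiting the enzyme by at least 50% at 15 µM in any one of the replicates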
NadD inh conf = confirmation of Staphylococcus aureus NadD inhibitors; shares compounds with NadD block; purified S. aureus NadD, colorimetric enzyme assay; inhibition, % at 20 µM; 13% of 2,000 active; in the data active = inhibition mostly above about 42%, no sharp cut-off; inactive = mostly below about 42%
rCAG bind conf = r(CAG) RNA repeat binding, confirmation | shares compounds with rCAG binder | 70% of 4,300 active | inhibition, % at 3 µM | TO-PRO-1 dye displacement fluorescence;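 active = inhibition above a per-plate cutoff, the mean inhibition of sample wells plus 3 SD, cut at about 35% in these data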;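 note: loss of TO-PRO-1 fluorescence as compound displaces dye from 1x1 AA loop RNA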
dCAG dye counter = disrupts DNA CAG TO-PRO-1 complex, flagging rCAG hits. shares compounds with rCAG binder. d(CAG) DNA oligo TO-PRO-1 dye displacement, fluorescence. inhibition, % at 3 µM. 94% of 4,300 active;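 active = inhibition above its plate's cutoff, the mean test-well inhibition plus 3 SD, cut at about 4.8% in these data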;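 note: hits displace the dye from DNA and so lower well fluorescence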
dCAG dye DR = DNA CAG dye complex inhibition, dose response counter-screen; 20% of 250 active; DNA CAG/GTC duplex TO-PRO-1 dye displacement fluorescence; shares compounds with rCAG binder; IC50, µM; in the data active = IC50 below about 10 µM
Hits are given with their value; i = inactive; nt = no result shown. This is a sample that favours compounds with a hit; in the whole collection about 4.3% have one here.

SMILES	rCAG binder	NadD block	GRIN3A LBD mod	FAS TE block	FAS-TE inh conf	rCAG bind conf	dCAG dye counter	others
O=C(Nc1ccc(Oc2ccc3c(c2)C(=O)N(c2ccc(O)cc2)C3=O)cc1)c1cccs1	i	34	16	i	nt	nt	nt	NadD inh conf=i
N#Cc1ccccc1Sc1ccccc1C(=O)OCC(=O)NC12CC3CC(CC(C3)C1)C2	i	i	i	i	nt	nt	nt
CCCC[C@H]1C2CC(OC(=O)Nc3ccccc3Cl)C(C2)[C@H]2CCCCN21 (stereo partly specified)	i	nt	nt	nt	nt	nt	nt
CCCn1c(=O)c2c(C(=O)OCC)cc(-c3ccco3)nc2n(CCC)c1=O	i	i	i	i	nt	nt	nt
COc1ccc(-c2ccc([C@H]3[C@H]4C=CC[C@@H](C)[C@@H]4C(=O)N3Cc3ccccc3)c(F)c2)cc1OC	i	i	i	i	nt	nt	nt
Cc1nnc(SC(C(=O)Nc2ccc(Cl)c([N+](=O)[O-])c2)c2ccccc2)[nH]c1=O (stereo unspecified)	61	i	i	52	53	40	12
CC(CCc1ccccc1)NC(=O)COC(=O)c1cc(NS(=O)(=O)c2ccc(Cl)c([N+](=O)[O-])c2)ccc1O (stereo unspecified)	46	i	22	55	62	43	12
COc1ccc2nc(NC(=O)Nc3ccccc3OC)sc2c1	i	i	i	i	nt	nt	nt
CCN(CC)C(=O)[C@H]1C[C@H](CC(=O)NC/C=C(\C)CCC=C(C)C)C(=O)N2CCc3c([nH]c4cc(-c5ccco5)ccc34)[C@]12C	i	i	i	i	nt	nt	nt
COc1ccccc1NS(=O)(=O)c1cc(NC(=O)Nc2ccc(Cl)cc2Cl)ccc1N1CCCCC1	i	43	12	i	nt	nt	nt	NadD inh conf=i
COc1ccc(Cn2c(SCc3ccccc3C)nc3cc(OC)c(OC)cc3c2=N)cc1	i	30.4	nt	i	nt	nt	nt	NadD inh conf=i
Cc1ccc2c(c1)N(CCCC(=O)N(C)Cc1ccccc1Cl)C(=O)CO2	i	nt	nt	nt	nt	nt	nt
O=C(O)CSc1cc(C(=O)c2ccccc2O)cn2c(=O)c3c(-c4ccccc4)csc3nc12	53	38	i	70	79	90	74	NadD inh conf=57
COc1cc(/C=C/C(=O)CC(=O)/C=C/c2ccc(O)c(OC)c2)ccc1O	i	56	24	i	nt	nt	nt	NadD inh conf=52
Clc1ccc([C@H]2OC[C@@]3(CNCc4ccccn4)CS[C@H](c4ccc(Cl)cc4)N23)cc1	i	nt	nt	nt	nt	nt	nt
COc1ccc(-c2csc(NC(=O)c3ccccc3NS(=O)(=O)c3ccc(C)cc3)n2)cc1	85	42	29	56	49	95	82	NadD inh conf=51
CCOc1ccc(-c2csc(/C(C#N)=C\c3ccc(O)c([N+](=O)[O-])c3)n2)cc1	i	48	i	72	61	nt	nt	NadD inh conf=i
O=Cc1sc(Nc2ccccc2)nc1Cl	i	i	i	i	nt	nt	nt
C#CCN(C[C@H]1[C@H](OC(=O)NCc2ccccc2)[C@H](OC(=O)NCc2ccccc2)C[C@H]2C(=O)N(c3ccccc3)C(=O)[C@@H]12)S(=O)(=O)c1ccc(C)cc1	i	35	nt	62	i	nt	nt	NadD inh conf=48
Cc1ccc(-n2cccc2/C=C2\C(=N)N3N=C(C(C)C)SC3=NC2=O)cc1	i	i	i	i	nt	nt	nt
CN(C)CCCN(C(=O)c1ccc2ccccc2c1)c1nc2cc3c(cc2s1)OCO3	i	i	i	i	nt	nt	nt
O=C1C(=Cc2cn(-c3ccccc3)nc2-c2ccc(OCc3ccccc3)cc2)SC(=S)N1CCS(=O)(=O)O	59	50	nt	71	i	72	49
Nn1c(SCc2cccc3ccccc23)nnc1-c1n[nH]c2c1CCC2	i	nt	nt	nt	nt	nt	nt
O=C(Cc1ccccc1)N/N=C/c1ccc(-c2ccc([N+](=O)[O-])cc2)o1	i	i	i	i	nt	nt	nt
Cc1ccc(-c2cc(C(F)F)n3ncc(C(=O)Nc4c(C)nn(Cc5ccccc5Cl)c4C)c3n2)cc1	i	33	i	50	i	nt	nt	NadD inh conf=i
SMILES	rCAG binder	NadD block	GRIN3A LBD mod	FAS TE block	FAS-TE inh conf	rCAG bind conf	dCAG dye counter	others
O=C(Nc1ccccc1C(=O)Nc1nnc(C(F)(F)F)s1)c1ccccc1	38	i	i	53	46	72	33
COc1ccc(/C=C(\C#N)c2nc3ccc(C)cc3[nH]2)cc1Oc1ccc(C(F)(F)F)cc1[N+](=O)[O-]	i	31.7	18.0	i	nt	nt	nt	NadD inh conf=i
Clc1ccc2nc(-c3cccc(Br)c3)c(Cc3ccccc3)n2c1	i	i	nt	i	nt	nt	nt
COc1cc(NC(=O)c2cc(C)on2)cc(C(=O)Nc2cccc(C(F)(F)F)c2)c1	i	i	i	i	nt	nt	nt
C=CCCC1CN(Cc2ccc(OC)cc2)S(=O)(=O)c2c(NCc3cc(OC)c(OC)c(OC)c3)cccc2O1 (stereo unspecified)	i	nt	nt	nt	nt	nt	nt
C=CCOc1c(OC)cc(/C=N/Nc2cccc(C(=O)O)c2)c(Br)c1Br	51	i	i	70	84	70	31	dCAG dye DR=8.3
CCOC(=O)[C@@]12CCCC=C1N(CCc1ccc(Cl)cc1)C(=O)[C@H]2CC(=O)N1CCC(c2ccccc2)CC1	i	nt	nt	nt	nt	nt	nt
COc1ccc(CNC(=O)CCNS(=O)(=O)c2ccc3[nH]c(=O)oc3c2)cc1	i	nt	nt	nt	nt	nt	nt
COC(=O)c1ccc(C23CC4(C2)[C@H](CN(CC2CCCCC2)[C@@H]4c2ccccc2)C3c2ccc(Cl)nc2)cc1 (stereo partly specified)	i	35	i	i	nt	nt	nt	NadD inh conf=i
Cc1c(N=Cc2c(O)n(C)c(=O)c3ccccc23)c(=O)n(-c2ccccc2)n1C	nt	i	i	i	nt	nt	nt
O=C(CN1C(=O)S/C(=C\c2ccccc2)C1=O)Nc1cc([N+](=O)[O-])ccc1O	80	i	23	81	82	61	24
CCOC(=O)[C@]12CCCCC/C=C\1N(Cc1ccc(OC)cc1)C(=O)[C@H]2CC(=O)NCc1cccc2ccccc12	i	nt	nt	nt	nt	nt	nt
O=S(=O)(CS(=O)(=O)c1ccc(Br)cc1)c1ccc(Br)cc1	i	nt	nt	nt	nt	nt	nt
O=[N+]([O-])c1cccc(S(=O)(=O)Nc2nc3ccccc3nc2Nc2cccc(S(=O)(=O)N3CCCCC3)c2)c1	52	i	i	82	i	95	86
CCOc1ccccc1NC(=O)CSC1=C(C#N)C(c2ccco2)C(C(=O)Nc2nc3ccccc3s2)=C(C)N1 (stereo unspecified)	i	42	i	81	i	nt	nt	NadD inh conf=i
O=C(Nc1ccc(C(=O)O)cc1)/C(=C\c1ccc([N+](=O)[O-])cc1)NC(=O)c1ccc(Br)cc1	44	i	i	82	91	i	7.0
Cc1sc2ncnc(N3CCC(C(=O)Nc4sc5c(c4C(N)=O)CCC(C)C5)CC3)c2c1C (stereo unspecified)	i	31	i	66	i	nt	nt	NadD inh conf=i
COC(=O)C1=C(C)N(Cc2ccc(C(F)(F)F)cc2)C(=NCc2ccc(OC)cc2)NC1c1ccccc1 (stereo unspecified)	i	nt	nt	nt	nt	nt	nt
Cc1csc(NC(=O)CSc2nnc(NC(=O)COc3ccc(Cl)cc3)s2)n1	i	35.1	i	i	nt	nt	nt	NadD inh conf=i
C#CCN(C[C@H]1[C@H](OC(=O)Nc2cccs2)[C@H](OC(=O)Nc2cccs2)C[C@H]2C(=O)N(c3ccccc3)C(=O)[C@@H]12)S(=O)(=O)c1ccc(C)cc1	i	35	nt	54	i	nt	nt	NadD inh conf=50
